Records with an inconclusive call do not appear. Activity calls are given as the source filed them. Calls follow the shape of the dose curve; as a rule, active = well fitted cell-killing curve with a large enough effect; inconclusive = small, poorly fitted or top-dose-only effect, or effect the other way; inactive = no such curve, though single readings can be large or run the other way.
Assay: qHTS of pediatric cancer cell lines to identify multiple opportunities for drug repurposing: Confirmatory screen for Rh30 cells (AID 1347126); also: nearly all actives have a fitted effect of over 55% in size
Conditions: Rh30 rhabdomyosarcoma cell viability; series mostly up to 45.9 µM
Source text: Drug repurposing or repositioning has been offered as a strategy for drug development in oncology programs. This approach has special potential for childhood cancers and other rare or orphan diseases, where the expected return on new drug development has been a disincentive to pharmaceuticals.
In this project we exploit the poly-pharmacology of drugs to discover new indications via phenotypic screening of a panel of 19 well-characterized cell lines derived from solid tumors seen in children and adolescents. The goal is to identify approved drugs with previously unrecognized anticancer properties that has the potential to reveal new mechanisms and biological processes involved in carcinogenesis or drug resistance. We employed a titration-based paradigm (quantitative high-throughput screening or qHTS), where all compounds were tested at multiple concentrations for their effect on cell viability. Concentration-response curves (CRCs) were derived directly from the primary screen, and both potency and efficacy values were used to identify compounds with robust bioactivity profiles. We screened the NIH Chemical Genomics Center (NCGC) Pharmaceutical Collection (NPC) and Mechanism Interrogation Plate (MIPE) small molecule collections of approved and investigational compounds against these cell lines; and measured metabolically active cells after 48 hours of compound treatment as a proxy for cell viability.
Assay Submitter: Nathalia J. Martinez, National Center for Advancing Translational Sciences, National Institutes of Health, Rockville, MD, USA; email: natalia.martinez@nih.gov
[1] Shen, M et al. Quantitative high-throughput phenotypic screening of pediatric cancer cell lines identifies multiple opportunities for drug repurposing. Oncotarget 2017 Dec 19;9(4):4758-4772. PMID 29435139.
The cells were obtained from University of North Carolina (UNC), Pediatric Preclinical Testing Program (PPT), and Coriell Institute (CI).
qHTS cell viability assay:
Cells were assayed in growth media at a density of 500-1,000 cells/well. Five microliters of cells were dispensed into 1,536-well, white, solid-bottom, TC-treated plates (Greiner Bio One) using a multidrop dispenser and incubated at 37 degrees C, 5% CO2, under a humidified atmosphere for 5 hours. Twenty-three nanoliters of compounds and controls (neutral control DMSO or positive control bortezomib at final concentration of 2.3 µM) were subsequently transferred by Kalypsys pintool. For primary screens, the MIPE collection was tested at 11-point dilutions (final concentrations range from 0.78 nM to 46 µM) and the NPC collection at 8-point dilutions (final concentrations range from 0.59 nM to 46 µM). Compounds tested in follow-up screens were assayed at 11-point dilutions. Cells were incubated for 48 hours, followed by addition of 3 µL of CellTiter-Glo (Promega). After a 15 min incubation at room temperature, samples were analyzed for luminescence intensity using a ViewLux High-throughput CCD imager equipped with clear filters.
Potency is read from the fitted curve at half-maximal effect.

Compound | Potency
CN(Cc1cnc2nc(N)nc(N)c2n1)c1ccc(C(=O)N[C@@H](CCC(=O)O)C(=O)O)cc1 | inactive
O=C(c1ccc(OCCN2CCCCC2)cc1)c1c(-c2ccc(O)cc2)sc2cc(O)ccc12 | 3.69 µM (active)
CCCCc1oc2ccccc2c1C(=O)c1cc(I)c(OCCN(CC)CC)c(I)c1 | 56.2 µM (active)
CC[C@@]1(O)C(=O)OCc2c1cc1n(c2=O)Cc2cc3c(CN(C)C)c(O)ccc3nc2-1 | 2.93 µM (active)
CS(=O)(=O)Nc1ccc([N+](=O)[O-])cc1Oc1ccccc1 | inactive
CC(COc1ccccc1)N(CCCl)Cc1ccccc1 (configuration not stated) | 16.5 µM (active)
CC(C)Cc1ccc(C(C)C(=O)O)cc1 (configuration not stated) | inactive
Clc1ccc(C(c2ccccc2Cl)C(Cl)Cl)cc1 (configuration not stated) | inactive
CN1CCN(CCCN2c3ccccc3Sc3ccc(Cl)cc32)CC1 | 18.5 µM (active)
CC(CCc1ccc(O)cc1)NCCc1ccc(O)c(O)c1 (configuration not stated) | inactive
O=C1c2c(O)ccc(O)c2C(=O)c2c(NCCNCCO)ccc(NCCNCCO)c21 | 4.14 µM (active)
Clc1ccc2nsnc2c1NC1=NCCN1 | 7.37 µM (active)
NC12CC3CC(CC(C3)C1)C2 | inactive
O=C(Nc1ccc([N+](=O)[O-])cc1Cl)c1cc(Cl)ccc1O | 2.29 µM (active)
COC(=O)Nc1nc2ccc(C(=O)c3cccs3)cc2[nH]1 | inactive
CCC1(c2ccccc2)C(=O)NCNC1=O | inactive
CS(=O)(=O)CCNCc1ccc(-c2ccc3ncnc(Nc4ccc(OCc5cccc(F)c5)c(Cl)c4)c3c2)o1 | 14.7 µM (active)
